# Laboratory results from PubChem BioAssay AID588727 (Southern Research Specialized Biocontainment Screening …, 2011).
# About 450 (0.13%) of roughly 350,000 compounds were called active. The rule behind the calls is not given here. The list is a sample of the results. Entries with a potency or affinity are not part of this list.
# Assay: inhibitors of VEEV TC-83 cytopathic effect, confirmation, Vero cells (AID 588727)
# Details: VEEV TC-83 cytopathic effect inhibition, at 20 µM
# [1] = stronger effect = higher value unless noted
# [2] = measured here: 10K pilot screen inhibition, stronger effect = higher value
compound,measurement,setting,value
OCC1CCCCN1C(=S)NCc1ccco1 (stereo not given),inhibition,[1],2.33% (inactive)
O=C(NNC(=O)c1ccc2ccccc2c1)c1cccc(F)c1,inhibition,[1],0.5% (inactive)
COc1ccccc1NS(=O)(=O)c1ccc(C(=O)N2CCN(c3ccccn3)CC2)cc1,inhibition,[1],12.1% (inactive)
COc1cc2cc(CN(CCO)S(=O)(=O)c3ccccc3)c(=O)[nH]c2cc1OC,inhibition,[1],2.19% (inactive)
CCOC(=O)C(CC)n1cnc2sc3c(c2c1=O)CCC3 (stereo not given),inhibition,[1],2.46% (inactive)
CCc1ccc(/C=C/C(=O)c2cc(Br)ccc(=O)c2O)cc1,inhibition,[1],2.12% (inactive)
CCNc1ccc(Br)cc(C(=O)/C=C/c2ccccc2Cl)c1=O,inhibition,[1],2.29% (inactive)
CN(C)/C=C/C(=O)/C=C/c1ccc(Cl)cc1Cl,inhibition,[1],inactive
COc1ccc(/C=C/C(=O)c2cc(Cl)cc(Cl)c2O)c(OC)c1,inhibition,[1],0.43% (inactive)
CC(=O)Nc1ccc(S(=O)(=O)Nc2ccc3c(c2)OCO3)cc1,inhibition,[1],inactive
Cc1ccc(-c2cc(C(=O)NCCCn3ccnc3)c3ccccc3n2)s1,inhibition,[1],10.3% (inactive)
CC(OC(=O)Cn1cnc2ccccc2c1=O)C(=O)N(C)c1ccccc1 (stereo not given),inhibition,[1],1.86% (inactive)
Cc1cc(SCC(=O)c2cc3ccccc3o2)nc2ccccc12,inhibition,[1],inactive
COc1ccc(NC(=O)CSc2nc3ccccc3c(=O)n2CCC(=O)N2CCCCC2)cc1,inhibition,[1],10.7% (inactive)
CCN(C(=O)c1cccc(Br)c1)c1ccccc1,inhibition,[1],1.28% (inactive)
CCC(=O)Nc1nonc1-c1nc2ccccc2n1CC(C)C,inhibition,[1],0.38% (inactive)
CC(=O)Nc1nonc1-c1nc2ccccc2n1CCC(C)C,inhibition,[1],2.19% (inactive)
N#CCCn1c(-c2nonc2NC(=O)c2ccccc2Cl)nc2ccccc21,inhibition,[1],inactive
CCn1c(-c2nonc2NC(=O)c2ccccc2)nc2ccccc21,inhibition,[1],inactive
CCOc1ccccc1Nc1ccnc2cc(Cl)ccc12,inhibition,[1],0.76% (inactive)
C=C1CCN([C@@H](Cc2ccccc2)C(=O)NC2CCN(Cc3ccccc3)CC2)S(=O)(=O)c2ccccc21,inhibition,[1],inactive
CCCN1C2CCCC1CC(NC(=O)c1ccc(Br)cc1)C2 (stereo not given),inhibition,[1],0.23% (inactive)
CCN(CC)S(=O)(=O)c1ccc(Cl)c(C(=O)OCC(=O)c2c(N)n(C)c(=O)n(C)c2=O)c1,inhibition,[1],2.96% (inactive)
COCCCNC(=O)c1cc(C(=O)Cc2ccccc2)c[nH]1,inhibition,[1],0.38% (inactive)
O=C(CCn1c(=S)oc2ccccc21)Nc1cccc(O)c1,inhibition,[1],1.38% (inactive)
COc1ccc(C2c3[nH]c4ccccc4c3CCN2C(=O)c2ccc(=O)n(C)n2)c(F)c1 (stereo not given),inhibition,[1],1.1% (inactive)
COc1ccc(C2c3[nH]c4ccccc4c3CCN2C(=O)c2cn3ccccc3n2)c(F)c1 (stereo not given),inhibition,[1],8.94% (inactive)
CCC(CC)c1nc(C(N)=O)c2[nH]c(=O)n(-c3ccc(OC)c(OC)c3)c2n1,inhibition,[1],1.45% (inactive)
NNc1nc(-c2ccccc2)cc(-c2ccc(Br)cc2)n1,inhibition,[1],7.9% (inactive)
CN1OC[C@@H]2CN(C(=O)C(C)(C)C)[C@H](c3cccc(Br)c3)C[C@@H]21,inhibition,[1],inactive
Clc1ccc(-c2cc(C3CCNCC3)[nH]n2)cc1,inhibition,[1],0.74% (inactive)
c1ccc2c(-c3cc(C4CCNCC4)[nH]n3)cccc2c1,inhibition,[1],6.53% (inactive)
CC(OC(=O)c1cc(S(=O)(=O)N2CCOCC2)ccc1F)C(=O)NCC1CCCCC1 (stereo not given),inhibition,[1],0.1% (inactive)
O=C(N/N=C/c1cccnc1)c1ccc(NC(=O)c2ccccc2Cl)cc1,inhibition,[1],1.2% (inactive)
O=C(NCCN1CCN(C(=O)c2cccc(OC(F)F)c2)CC1)c1cccc(OC(F)F)c1,inhibition,[1],0.88% (inactive)
O=C(N[C@@H]1CCC(=O)N(CC[C@H](Sc2ccc(Br)cc2)c2ccccc2)CC1)OCc1ccccc1,inhibition,[1],1.21% (inactive)
Cc1ccc(-c2csc(NC(=O)/C=C/c3cccs3)n2)cc1C,inhibition,[1],7.86% (inactive)
O=C(/C=C/c1cccs1)Nc1nc(-c2ccccc2)cs1,inhibition,[1],10.2% (inactive)
COc1ccc(OC)c(/C=N/n2c(COc3ccccc3)n[nH]c2=S)c1,inhibition,[1],1.2% (inactive)
Cc1sc(NC(=S)NC(=O)c2ccccc2)c(C#N)c1C,inhibition,[1],1.72% (inactive)
Cc1sc(NC(=S)NC(=O)c2ccco2)c(C#N)c1C,inhibition,[1],0.86% (inactive)
Cc1cccc(S(=O)(=O)N(C)C[C@H]2OCc3cn(nn3)CCCC(=O)N([C@@H](C)CO)C[C@@H]2C)c1,inhibition,[1],0.62% (inactive)
O=S(=O)(c1ccc(F)cc1)N1CCC2(CC1)OCCO2,inhibition,[1],0.49% (inactive)
COC(C[C@H](O)C[C@H](O)[C@@H](C)OCc1ccccc1)OC,inhibition,[1],0.19% (inactive)
CCn1c(C)nc2cc(C(=O)OC)ccc21,inhibition,[1],0.32% (inactive)
CCn1c(C)nc2cc(C(=O)OCCC(F)(F)F)ccc21,inhibition,[1],8.24% (inactive)
Cc1cc(C)nc(NS(=O)(=O)c2ccc(NC(=O)c3ccc(N4C(=O)CCC4=O)cc3)cc2)n1,inhibition,[1],inactive
Nc1ccn([C@@H]2O[C@H](CO)[C@@H](O)[C@@H]2O)c(=O)n1,inhibition,[1],inactive
Nc1ccn([C@@H]2O[C@H](CO)[C@@H](O)[C@H]2O)c(=O)n1,inhibition,[1],0.98% (inactive)
CNC(=S)N(Cc1ccccc1)Cc1cccnc1,inhibition,[1],3.13% (inactive)
CCOC(=O)c1c(NC(=O)CSc2nnc(-c3ccccc3)o2)sc(C(C)=O)c1C,inhibition,[1],2.08% (inactive)
CC(OC(=O)/C=C/c1cccc(C(F)(F)F)c1)C(=O)NC1CCCCC1C (stereo not given),inhibition,[1],3.48% (inactive)
Cc1ccc(NC(=O)/C(C#N)=N/Nc2ccc(C(=O)O)cc2)c(C)c1,inhibition,[1],1.78% (inactive)
CNC(=O)C(=O)Nc1ccc(C)cc1C,inhibition,[1],0.04% (inactive)
CCOC(=O)c1ccc(CC2S/C(=C(\C#N)C(C)=O)NC2=O)cc1 (stereo not given),inhibition,[1],1.08% (inactive)
CC(=O)/C(C#N)=C1\NC(=O)C(Cc2ccc(F)cc2)S1 (stereo not given),inhibition,[1],9.23% (inactive)
CC(C)=N/N=C1/NC(=O)C(Cc2ccccc2)S1 (stereo not given),inhibition,[1],2.54% (inactive)
C/C(=N\N=C1\NC(=O)C(Cc2ccccc2)S1)c1ccccc1 (stereo not given),inhibition,[1],1.26% (inactive)
CN1CCN(c2ccc3nccnc3c2)CC1,inhibition,[1],0.19% (inactive)
CN1CCN(c2nc3cc(N4CCOCC4)ccc3s2)CC1,inhibition,[1],inactive
O=C1CNC(=O)/C(=C\c2ccc(F)cc2)N1,inhibition,[1],inactive
CCOC(=O)COc1cc2c3c(c(=O)oc2cc1C)CCCC3,inhibition,[1],1.83% (inactive)
CCOC(=O)CSc1nnc(NC(=O)CN2CCCCC2)s1,inhibition,[1],inactive
CC(=O)Nc1ccc(S(=O)(=O)N(C)CC(=O)OC(C)C(=O)NC2(C#N)CCCCC2)cc1 (stereo not given),inhibition,[1],0.4% (inactive)
COc1ccc(NC(=O)COc2ccc(CNCCCN3CCOCC3)cc2OC)cc1,inhibition,[1],inactive
CCOc1cc(CNCCCN2CCOCC2)ccc1OCC(=O)NC(C)(C)C,inhibition,[1],0.44% (inactive)
CCCCn1c(=S)[nH]c2ncccc2c1=O,inhibition,[1],1.76% (inactive)
COc1ccc(N2CCN(CCCn3c(=S)[nH]c4ncccc4c3=O)CC2)cc1,inhibition,[1],26.7% (inactive)
Cc1ccc2oc(=O)cc(/C=C/c3ccccc3)c2c1,inhibition,[1],0.72% (inactive)
Cc1ccccc1C(=O)NN1C(=O)CSC1=S,inhibition,[1],0.35% (inactive)
CCc1ccc(C2CC(=O)N(c3cccc(F)c3)C3=C2C(=O)OC3)cc1 (stereo not given),inhibition,[1],inactive
COc1ccccc1CNC(=O)[C@H](Cc1c[nH]c2ccccc12)NC(=O)[C@@H]1Cc2ccccc2CN1,inhibition,[1],0.04% (inactive)
CC(C)C[C@H](NC(=O)[C@@H]1Cc2ccccc2CN1)C(=O)Nc1ccc(C(C)C)cc1,inhibition,[1],0.75% (inactive)
COc1ccc(CNC(=O)[C@H](Cc2c[nH]c3ccccc23)NC(=O)[C@@H]2Cc3ccccc3CN2)cc1,inhibition,[1],inactive
Cc1cccc(NC(=O)[C@@H](CC(C)C)NC(=O)[C@@H]2Cc3ccccc3CN2)c1,inhibition,[1],inactive
Cc1ccc(NC(=O)[C@H](NC(=O)[C@@H]2Cc3ccccc3CN2)c2ccccc2)c(C)c1,inhibition,[1],1.71% (inactive)
CC(NC(=O)[C@H](Cc1c[nH]c2ccccc12)NC(=O)[C@@H]1Cc2ccccc2CN1)c1ccccc1 (stereo not given in full),inhibition,[1],inactive
Cc1ccc(NC(=O)[C@H](Cc2ccccc2)NC(=O)[C@@H]2Cc3ccccc3CN2)c(C)c1,inhibition,[1],1.94% (inactive)
Cc1cc(C)cc(NC(=O)[C@H](Cc2c[nH]c3ccccc23)NC(=O)[C@@H]2Cc3ccccc3CN2)c1,inhibition,[1],0.29% (inactive)
O=C(O)c1cc(S(=O)(=O)Nc2cccc(S(=O)(=O)N3CCCC3)c2)ccc1Cl,inhibition,[1],0.74% (inactive)
Cc1ccc(C(=O)Nc2cccnc2Oc2ccc(Cl)cc2)cc1,inhibition,[1],7.89% (inactive)
O=C(O)c1ccc(Cl)c(S(=O)(=O)N(Cc2ccccc2)c2ccccc2Cl)c1,inhibition,[1],inactive
CCC(O)CC(C(=O)NNc1ccccc1)C(=O)NNc1ccccc1 (stereo not given),inhibition,stronger effect = higher value,1.75% (inactive)
same,inhibition,[2],1.77%
COc1ccc(OCc2cc(/C=N\NC(=O)c3ccccc3)ccc2OC)cc1,inhibition,[1],7.93% (inactive)
COc1cccc(NC(=O)[C@H](Cc2ccccc2)NC(=O)[C@@H]2Cc3ccccc3CN2)c1,inhibition,[1],2.9% (inactive)
COc1cccc(NC(=O)[C@H](CC(C)C)NC(=O)[C@@H]2Cc3ccccc3CN2)c1,inhibition,[1],0.34% (inactive)
c1ccc(CSc2ncnc3c2ncn3C2CCCCO2)cc1 (stereo not given),inhibition,[1],4.13% (inactive)
Fc1ccccc1CSc1ncnc2c1ncn2C1CCCCO1 (stereo not given),inhibition,[1],4.89% (inactive)
CCOC(=O)C1CCC(=O)C1 (stereo not given),inhibition,[1],0.89% (inactive)
Cn1c(CN2CCCCC2)nc2cc(NS(=O)(=O)c3ccc(F)cc3)ccc21,inhibition,[1],0.17% (inactive)
C#CCN(C[C@@H]1[C@@H](OC(=O)Nc2cccs2)[C@@H](OC(=O)Nc2cccs2)Cn2c(=O)n(CCCCCC)c(=O)n21)S(=O)(=O)c1ccc(C)cc1,inhibition,[1],inactive
C#CCN(C[C@@H]1[C@@H](OC(=O)NC2CC2)[C@@H](OC(=O)NC2CC2)Cn2c(=O)ccc(=O)n21)S(=O)(=O)c1ccc(C)cc1,inhibition,[1],0.49% (inactive)
COc1ccc(-c2c3c(=O)n(C)c(=O)n(C)c3cn2Cc2cccnc2)cc1,inhibition,stronger effect = higher value,1.95% (inactive)
same,inhibition,[2],1.55%
